A number with no mark means an inactive call. The call rests on the fitted dose curve.
Molecular target: Androgen receptor (Homo sapiens) (UniProt P10275)
Assay: qHTS assay to identify small molecule agonists of the androgen receptor (AR) signaling pathway in the presence of an antagonist (AID 1259381); further: nearly all actives have a fitted effect of over 15% in size
Details: MDA-kb2 MMTV-luciferase, AR agonist + nilutamide, 16 h; series mostly up to 92.4 µM; activation: at the top concentration
From the text: National Center for Advancing Translational Sciences [NCATS] NIH Chemical Genomics Center [NCGC] U.S. Environmental Protection Agency [EPA] National Institutes of Environmental Health Sciences [NIEHS] National Toxicology Program [NTP] Assay overview: Androgen receptor (AR) is an important member of nuclear receptor family. Its signaling plays a critical role in AR-dependent prostate cancer and other androgen related diseases. Considerable attention has been given in the past decades to develop methods to study and screen for the environmental chemicals that have the potential to interfere with metabolic homeostasis, reproduction, developmental and behavioral functions. Therefore AR binding assay for screening against androgen agonists and antagonists can be used to identify potential endocrine disruptors. MDA-kb2 cells (from ATCC, deposited by Wilson et al.) are human breast carcinoma cells that were stably transfected with a luciferase reporter gene under control of the MMTV promoter that contains response elements for both androgen receptor (AR) and glucocorticoid receptor (GR). This particular screening for measuring luciferase reporter gene activity using MDA-kb2 cells against Tox21 10K library compounds is a confirmation study on agonist mode screening in the presence of AR-antagonist compound (Nilutamide) at 3.0uM final concentration.
Assay Protocol Summary: MDA-kb2 cells (cells cultured without CO2) were dispensed at 3,000 cells/well in 4uL of culture medium into white wall/solid-bottom 1536-well plates (Corning Life Sciences, Corning, NY) using a Multidrop Combi (Thermo Fisher Scientific Inc., Waltham, MA) dispenser. The assay plates were incubated at 37C and 0% CO2 for 5hr. One uL of 3.0uM (final concentration) Nilutamide or assay buffer was added using two separate tips of Flying Reagent Dispenser (FRD, Aurora Discovery, San Diego, CA). Then 23nL of compounds dissolved in DMSO at 15 concentrations and positive controls were transferred to the assay plates using a Pintool station (Wako, San Diego, CA). The assay plates were incubated at 37C and 0% CO2 for 16hr. For luciferase read, 4uL/well ONE-Glo reagent (Promega Corporation, Madison, WI) was added to each well of the assay plates using FRD. After 30min incubation at room temperature, the luminescence signal was measured using a ViewLux plate reader (PerkinElmer, Shelton, CT).
On the % scale 0 is the no-effect control and ±100 the full control effect.

Chain of Androgen receptor (Homo sapiens) (P10275 whole entry, looked up): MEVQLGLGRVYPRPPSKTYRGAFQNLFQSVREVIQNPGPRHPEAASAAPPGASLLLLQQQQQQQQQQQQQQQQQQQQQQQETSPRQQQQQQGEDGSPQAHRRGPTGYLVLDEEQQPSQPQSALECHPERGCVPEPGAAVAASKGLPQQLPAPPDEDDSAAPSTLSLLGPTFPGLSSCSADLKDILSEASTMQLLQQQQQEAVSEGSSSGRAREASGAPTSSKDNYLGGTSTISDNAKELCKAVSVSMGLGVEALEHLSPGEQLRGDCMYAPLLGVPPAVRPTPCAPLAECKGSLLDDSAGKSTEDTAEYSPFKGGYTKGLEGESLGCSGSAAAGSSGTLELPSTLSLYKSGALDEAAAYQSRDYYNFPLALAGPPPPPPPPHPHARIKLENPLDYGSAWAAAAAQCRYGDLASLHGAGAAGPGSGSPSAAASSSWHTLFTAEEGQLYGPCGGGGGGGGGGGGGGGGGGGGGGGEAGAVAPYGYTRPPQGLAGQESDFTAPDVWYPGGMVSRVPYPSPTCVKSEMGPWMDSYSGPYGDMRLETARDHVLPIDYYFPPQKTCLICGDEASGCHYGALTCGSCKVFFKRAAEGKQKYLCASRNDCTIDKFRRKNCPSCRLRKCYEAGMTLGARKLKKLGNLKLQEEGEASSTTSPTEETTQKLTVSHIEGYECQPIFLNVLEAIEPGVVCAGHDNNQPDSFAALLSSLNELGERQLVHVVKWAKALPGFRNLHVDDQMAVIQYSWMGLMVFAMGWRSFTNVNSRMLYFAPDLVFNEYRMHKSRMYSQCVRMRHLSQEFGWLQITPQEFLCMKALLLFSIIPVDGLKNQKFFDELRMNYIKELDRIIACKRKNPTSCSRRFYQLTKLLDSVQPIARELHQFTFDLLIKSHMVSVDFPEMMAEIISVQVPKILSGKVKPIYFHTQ

| Compound | activation |
| --- | --- |
| Cc1nc2n(c(=O)c1CCN1CCC(C(=O)c3ccc(F)cc3)CC1)CCS2 | -7.34% [at 42.5 µM] |
| Nc1ccnc(=O)[nH]1 | 0.0709% |
| COc1ccc(/C=N/NC(=O)c2ccncc2)cc1OC | 1.51% [at 42.5 µM] |
| O=C1c2ccccc2-c2ccccc21 | 0.0152% |
| CCCCCCCCCCCCCCCCI | 0.857% [at 19 µM] |
| O=S(=O)(O)SSS(=O)(=O)O | -0.452% |
| OC(CCN1CCCCC1)(c1ccccc1)c1ccccc1 | -2.35% [at 42.5 µM] |
| O=C(O)c1ccc(OCCN2CCCCC2)cc1 | -0.155% [at 42.5 µM] |
| COC(OC)C(C)c1ccccc1 (stereo not given) | -0.33% |
| CC(=O)OC(C(=O)c1ccccc1)c1ccccc1 (stereo not given) | -1.41% |
| O=C1OC(=O)c2cc(Oc3ccc4c(c3)C(=O)OC4=O)ccc21 | 1.49% |
| O=CN1CCOCC1 | 0.942% |
| COc1cccc2sc(N)nc12 | 10.1% |
| CCCOCCOCCOCCO | -2.24% |
| O=C(O)c1ccccc1C(=O)Nc1ccc(S(=O)(=O)Nc2nccs2)cc1 | -0.871% [at 42.5 µM] |
| CCNC(=O)/C=C/c1cccc(Br)c1 | -0.504% [at 42.5 µM] |
| O=C(CN1CCN(Cc2ccc3c(c2)OCO3)CC1)N1c2ccccc2Sc2ccccc21 | -2.55% [at 42.5 µM] |
| CN[C@@H]1[C@H](O)[C@H](NC)[C@H]2O[C@@]3(O)C(=O)C[C@@H](C)O[C@H]3O[C@@H]2[C@H]1O | -2.76% [at 42.5 µM] |
| CCCCC(CC)CNC(=O)CC(C)OC(=O)CCC(=O)O (stereo not given) | 6.13% [at 42.5 µM] |
| COc1cc([N+](=O)[O-])ccc1N | 1.38% |

| Compound | activation |
| --- | --- |
| CNC(=O)NC | -1.26% |
| Cc1ncc([N+](=O)[O-])n1CC(O)CCl (stereo not given) | 6.02% [at 42.5 µM] |
| CCCCCCCCCCC | 0.405% |
| CC(C)C(=O)Nc1cccc(C(F)(F)F)c1 | 0.31% [at 42.5 µM] |
| CCCCCCCCCCCCCC(=O)OC | 1.13% |
| O=C(O)c1ccccc1C(=O)OCc1ccccc1 | 3.63% |
| CC(=O)OC[C@H]1O[C@@H](OC(C)=O)[C@H](OC(C)=O)[C@@H]1OC(C)=O | -0.453% [at 42.5 µM] |
| CCCCCCCCCCCCCCCCCCN(C)C | -1.35% [at 42.5 µM] |
| CCCCC[Si](OCC)(OCC)OCC | 0.39% |
| O=c1[nH]c(=O)c2ccccc2o1 | 0.0729% [at 42.5 µM] |
| C=CCOCC(O)CCl (stereo not given) | 1.94% |
| Nc1ccc(S(=O)(=O)Nc2ccccn2)cc1 | -0.0829% [at 42.5 µM] |
| CCC(C)(C)C1CCC(=O)CC1 | -0.119% |
| Nc1cc(C(=O)O)ccc1Cl | 2.11% |
| C=CCCCCCCCCCCC | 2.68% [at 8.39 µM] |
| Cn1c(=O)c2c(ncn2CC2OCCO2)n(C)c1=O | -1.78% [at 42.5 µM] |
| CCN(CC)C(=O)C1CN2CCc3cc(OC)c(OC)cc3C2CC1OC(C)=O (stereo not given) | -0.901% [at 42.5 µM] |
| CC(C)COC(=O)COc1ccc(Cl)cc1Cl | 1.08% |
| COCC(=O)Nc1c(I)c(C(=O)NCC(O)CO)c(I)c(C(=O)N(C)CC(O)CO)c1I (stereo not given) | 1.2% [at 42.5 µM] |
| CC(=O)N1CCN(c2ccc(O)cc2)CC1 | 1.42% [at 42.5 µM] |

Reference: PubChem BioAssay (Tox21)
